Compounds without any hit were thinned out: in the full panel of roughly 79,000, 15% have a hit. Activity calls are given as the source filed them. Rule as the data show it: active = growth inhibition above about 70%; inactive = the rest.

One test is described as follows: NCI Yeast Anticancer Drug Screen. Data for the bub3 strain (AID 167). The conditions noted are these: S. cerevisiae bub3 mutant strain, at 50.0 µM, hits give high values. The gist of the method: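 Yeast carrying a defined mutation is treated with each compound, and growth is compared with that of vehicle-exposed cells to give inhibition.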
As for `c1ccc2cc(C3OCC4(CCC4)CO3)ccc2c1`, the growth inhibition was 24.8% (inactive).

As to `CC(=O)Oc1ccc2c(OC(C)=O)c(C)cc(OC(C)=O)c2c1`, the growth inhibition was 19.1% (inactive).

For the molecule `CC(C)OC(=O)c1cccnc1`, the growth inhibition is -1.35% (inactive).

In the case of `O=C(CN1CCN(c2cccc(Cl)c2)CC1)N1CCc2c([nH]c3ccccc23)C1c1cccnc1` (stereo not given), the growth inhibition was -2.25% (inactive).

Consider `COC(=O)[C@H]1N[C@@H](C(=O)OC)C23CCC[C@H]2CC[C@]1(C(OC)OC)C3`, for which the growth inhibition was -0.65% (inactive).

As to `CCCCC(CC)CO` (stereo not given), the growth inhibition was -16.5% (inactive).

Take `CSCCCO`: the growth inhibition is -2.45% (inactive).

As to `CCC(O)(Cc1ccccc1)C(C(=O)O)c1ccccc1` (stereo not given), the growth inhibition was -28.1% (inactive).

Turning to `C=CCc1cc(OC)ccc1O`, the growth inhibition is 22.3% (inactive).

Consider `CCC(=O)OCCCC1CCCO1` (stereo not given), for which the growth inhibition is 2% (inactive).

With `O=C(O)CCC(=O)Nc1cccc(C(F)(F)F)c1`, the growth inhibition was 15.2% (inactive).

Take `Cn1c(=O)c2c(nc3sc4ccccc4c(=O)n32)n(C)c1=O`: the growth inhibition was -30.9% (inactive).

As for `COc1ccc(/C=N/NC(=O)CCCCCCCCC(=O)N/N=C/c2ccc(OC)c(OC)c2)cc1OC`, the growth inhibition was -0.75% (inactive).

With `Cc1cc(N(CCC#N)CCC#N)ccc1/C=C\C(=O)Nc1ccccc1`, the growth inhibition is 36.7% (inactive).

In the case of `COc1ccc(C(=O)c2ccccc2)c(O)c1OC`, the growth inhibition was 45.8% (inactive).

Consider `Cn1cnc2ncnc(Nc3ccc(Cl)cc3)c21`, for which the growth inhibition is 10% (inactive).

With `CCOC(=O)C(C)(Cc1cccc2ccccc12)C(=O)OCC`, the growth inhibition is 29.8% (inactive).

As to `Oc1c(Cl)cc(N=Cc2ccc(N(CCCCl)CCCCl)cc2Cl)cc1Cl`, the growth inhibition was 54.7% (inactive).

For the molecule `CCOC(=O)C[n+]1cccc(Br)c1`, the growth inhibition was 16.3% (inactive).

With `O=C(O)CNC(=O)c1cccc(Cl)c1`, the growth inhibition is 16.9% (inactive).

On to `CCN(CC)c1ccc(N=Nc2ccc([N+](=O)[O-])cc2OC(=O)/C=C/c2ccccc2)c(OC(=O)/C=C/c2ccccc2)c1`, for which the growth inhibition is -32.5% (inactive).

For `O=C(O)c1ccnc(-c2ccc(Cl)cc2)c1`, the growth inhibition was -16.8% (inactive).

Another test is described as follows: NCI Yeast Anticancer Drug Screen. Data for the mlh1 rad18 strain (AID 175). Particulars: S. cerevisiae mlh1 rad18 strain growth inhibition; at 50.0 µM; hits give high values. The gist of the method: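 Genetically defined yeast (DNA repair-deficient) exposed to compounds; growth inhibition determined relative to vehicle.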
As for `CCc1cccc(C(C)CC)c1N=C(NC(=O)c1ccccc1C(=O)NC(=Nc1c(CC)cccc1C(C)CC)SC)SC` (stereo not given), the growth inhibition was -5.15% (inactive).

`Cc1cccc(-c2nnc3s/c(=C\c4ccc(N(C)C)cc4)c(=O)n23)c1`: the growth inhibition is 16.4% (inactive).

In the case of `CN(C)CC(C(N)=O)C(N)=O`, the growth inhibition is 7.45% (inactive).

Turning to `CC1=Nc2ccccc2NC(C)(C)C1`, the growth inhibition was 20.4% (inactive).

As for `CCOC(=O)Cc1nc2ccccc2[nH]c1=O`, the growth inhibition was -17.2% (inactive).

For `CCCCCOc1ccc2ccccc2c1`, the growth inhibition is 7.15% (inactive).

Consider `CCOC(=O)Cc1nnc2n(-c3ccccc3)c(=O)c3ccccc3n12`, for which the growth inhibition was -74.2% (inactive).

As for `COc1cc(C(OC(C)=O)OC(C)=O)c(Cl)c(Cl)c1OC(C)=O`, the growth inhibition was 18.6% (inactive).

With `CCCCCCCCCCCCOc1ccc(Br)cc1`, the growth inhibition was 8.7% (inactive).

As for `Nc1nn(CC(O)CO)c(=O)s1` (stereo not given), the growth inhibition is 8% (inactive).

Regarding `O=C1NC(=S)S/C1=C/C=C/c1ccccc1[N+](=O)[O-]`, the growth inhibition is -16.6% (inactive).

For the molecule `COc1ccc(/C=C/C(=O)c2c(-c3ccccc3)nn(C)c(=O)c2N2CCCCC2)cc1`, the growth inhibition is 1.7% (inactive).

For `O=C(C[n+]1ccccc1)c1ccccc1`, the growth inhibition was 30.7% (inactive).

In the case of `O=C(CN1CCN(Cc2ccccc2)CC1)N1CCCn2c1nc1ccccc1c2=O`, the growth inhibition was -3.85% (inactive).

Regarding `Clc1c2c(nc3ccccc13)CCCC2`, the growth inhibition is 8.05% (inactive).

For the molecule `CC[n+]1ccc(-c2ccccc2)o1`, the growth inhibition is -4.75% (inactive).

For `O=c1cc(CO)oc2c3c(cc(O)c12)OCC(COC1OC(CO)C(O)C(O)C1O)=CC3` (stereo not given), the growth inhibition is -0.9% (inactive).

On to `O=C1C2(CCCC13OC3c1ccccc1)OC2c1ccccc1` (stereo not given), for which the growth inhibition was -3.6% (inactive).

As for `c1ccc2cc(C3OCC4(CCC4)CO3)ccc2c1`, the growth inhibition was -6.9% (inactive).

For the molecule `CC(=O)Oc1ccc2c(OC(C)=O)c(C)cc(OC(C)=O)c2c1`, the growth inhibition is 24.4% (inactive).

With `CC(C)OC(=O)c1cccnc1`, the growth inhibition is -2.45% (inactive).

As to `O=C(CN1CCN(c2cccc(Cl)c2)CC1)N1CCc2c([nH]c3ccccc23)C1c1cccnc1` (stereo not given), the growth inhibition was -16.9% (inactive).

In the case of `COC(=O)[C@H]1N[C@@H](C(=O)OC)C23CCC[C@H]2CC[C@]1(C(OC)OC)C3`, the growth inhibition is -16.1% (inactive).

As to `CCCCC(CC)CO` (stereo not given), the growth inhibition was -20.3% (inactive).

For `CSCCCO`, the growth inhibition is -7.4% (inactive).

As to `CCC(O)(Cc1ccccc1)C(C(=O)O)c1ccccc1` (stereo not given), the growth inhibition is -26% (inactive).

Consider `C=CCc1cc(OC)ccc1O`, for which the growth inhibition is 19.6% (inactive).

For the molecule `CCC(=O)OCCCC1CCCO1` (stereo not given), the growth inhibition was -2.05% (inactive).

Values taken from PubChem BioAssay (NCI).
